The panel holds about 83,000 compounds, 20% with a hit somewhere; the sample as a whole holds those more often.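 Step 1: grow cells in 96-well plates. Step 2: add test compound at a single concentration. Step 3: incubate 48 h. Step 4: record percent growth.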 A number with no mark means an inactive call. Activity calls are given as the source filed them.
Each compound was assayed on A549/ATCC NSCLC (assay: NCI-60 one-dose screen, 48 h (100 = growth as untreated, 0 = no growth, -100 = all killed)). Conditions: 10 µM unless noted.
Protocol: Growth inhibition of the A549/ATCC human Non-Small Cell Lung tumor cell line is measured as a screen for anti-cancer activity. Cells are grown in 96 well plates and exposed to the test compound for 48 hours. Compounds are tested at a single concentration, which is 10^-5 M for most compounds. The reported endpoint is percent growth (GI% or GIPRCNT), where numbers from 0 - 100% represent growth inhibition, and numbers from -100% - 0 represent cell death. For example, a value of 40 represents 60% growth inhibition. A value of 0 means no net growth occurred over the course of the experiment. A value of -40 indicates 40% of cells at the beginning of the experiment died by the end of the experiment. A value of -100 means all cells are dead at the end of the experiment.
NCI-60 Human Tumor Cell Lines Screen was performed using the standard one-dose NCI protocol, which is described in more detail at https://dtp.cancer.gov/discovery_development/nci-60/default.htm.
Compounds with GIPRCNT values below 10 were considered active. Activity score was based on GIPRCNT using the following formula: […]
Score is 0 for GIPRCNT values of 100 or above, 50 for GIPRCNT values of 0, and 100 for GIPRCNT values of -100.

Point of comparison: `O=C1Nc2c(ccc(Cl)c2Cl)/C1=C/c1ccccn1`, growth 13%. Against it:
- COc1ccc(C(=O)/C=C/c2cn(Cc3ccc(Cl)cc3)c3ccccc23)cc1 — higher, 57.2%
- CCCCCCCCCCN=C(N)N=C(N)N — higher, 70.1%
- CS(=O)(=O)OCCN(CCOS(C)(=O)=O)c1ccc(/C=N/Nc2ccc([N+](=O)[O-])cc2[N+](=O)[O-])cc1 — higher, 80.8%
- COc1ccc(-c2nc(SC(C)C)nc(NNC(N)=O)c2C#N)cc1 — higher, 88.6%
- O=C(CN1CCOCC1)Nc1ccc2ncnc(Nc3ccc(OCc4cccc(F)c4)c(Cl)c3)c2c1 — higher, 49.9%
- Nc1nnc(C(=O)c2cnc3n(c2=O)CCCCC3)s1 — higher, 102%
- O=C(Nc1ccc2ncnc(Nc3ccc(Oc4cccc(F)c4)c(Cl)c3)c2c1)c1ccc(CN2CCOCC2)cc1 — higher, 33.6%
- COc1ccc(C(=O)c2cc3c(N)c(C(=O)Nc4ccc(Cl)cc4)sc3nc2C)cc1 — higher, 77.1%
- Cc1ccc(Nc2cc(=S)nc(N)[nH]2)cc1C — higher, 99.9%
- CC(=O)NCCCS(=O)(=O)O — higher, 114%
- CO[C@@H]1[C@H](N(C)C(=O)c2ccccc2)C[C@@H]2O[C@]1(C)n1c3ccccc3c3c4c(c5c6ccccc6n2c5c31)C(=O)NC4=O — higher, 27.3%
- CCSc1ccc2c(c1)N(CCCN1CCN(C)CC1)c1ccccc1S2 — higher, 53.6%
- COc1c(Cl)cc(Cl)c2ccc(C=C3C(=O)NC(=S)NC3=O)nc12 — higher, 104%
- COc1ccc(C2CC(c3cccc(Nc4ccncc4)c3)=NN2c2ccccc2)cc1 (stereo not given) — higher, 39.9%
- CC(=O)OC1CCC2(C)C(CCC3C4CC=C(C(C)=O)C4(C)OC(=O)CC32)C1 (stereo not given) — higher, 59.1%
- CSc1nc(O)c(-c2ccccc2)c(=O)[nH]1 — higher, 100%
- Cc1[nH]c(C(=O)Nc2ccccc2OCc2cccc(C(=O)NCCN)c2)c(Cl)c1Cl — higher, 63.8%
- CC1(c2ccccc2)NC(=O)N(CC(=O)Nc2cccc(I)c2)C1=O (stereo not given) — higher, 87.6%
- COc1cc2nc(-c3ccc(C#N)cc3)[nH]c(=O)c2cc1OC — higher, 15.5%
- CNC(=O)NCC1OC(n2cnc3c(NC(=O)Nc4ccccc4)ncnc32)C(O[Si](C)(C)C(C)(C)C)C1O[Si](C)(C)C(C)(C)C (stereo not given) — higher, 23%
- Clc1ccc(N2N=C(c3cccc(Nc4ccncc4)c3)CC2c2ccc3c(c2)OCO3)cc1 (stereo not given) — higher, 36.4%
- ClCC1(Cn2cnc3c(Cl)nc(Cl)nc32)COC1 — higher, 57.5%
- O=C(CCN1CCCC1)Nc1ccc2c(Nc3ccccc3)c3ccccc3nc2c1 — lower, 10.1%
- COc1ccccc1C(C[N+](=O)[O-])c1c(-c2ccccc2)[nH]c2cc(C)ccc12 (stereo not given) — higher, 61.8%
- O=C(N/N=C/c1ccc(F)cc1)c1ccccc1Nc1cccc(C(F)(F)F)c1 — higher, 53.3%
- CN1CCN(CC#CCNC(=O)[C@]23CCC(C)(C)C[C@H]2C2=CC[C@@H]4[C@@]5(C)Cc6c([nH]c7ccccc67)C(C)(C)[C@@H]5CC[C@@]4(C)[C@]2(C)CC3)CC1 — higher, 52.8%
- NS(=O)(=O)c1cccc(NC(=O)C(=O)C2C(=O)Nc3ccccc32)c1 (stereo not given) — higher, 103%
- CCCCCCCCCCCCCCCC(=O)OC[C@@]1(O)C[C@@]23CC[C@@H]4C(C)(C)CCC[C@@]4(C)[C@@H]2CC[C@H]1C3 — higher, 103%
- Fc1ccc(-n2cc(COc3ncnc4sc5c(c34)CCCC5)nn2)cc1Cl — higher, 98.4%
- CCN1C(=O)N(CC)C2C1NN=c1s/c(=C3\C(=O)Nc4ccccc43)c(=O)n12 (stereo not given) — higher, 28.8%
- Fc1ccc(C2CC(c3cccc(Nc4ccncc4)c3)=NN2c2cc(Cl)cc(Cl)c2)cc1 (stereo not given) — higher, 29.1%
- O=C(Nc1nc(-c2ccc(Br)cc2)cs1)c1cc(-c2ccc(Br)cc2)nc2ccc(Cl)cc12 — higher, 84.8%
- COc1cc(C2CC(c3cccc(Nc4ccncc4)c3)=NN2c2cc(Cl)cc(Cl)c2)cc(OC)c1OC (stereo not given) — higher, 17.9%
- COc1ccccc1OCC(=O)N1CCCCCC1 — higher, 92.1%
- CCOC(=O)c1ccc(Nc2ccnc(SCC(=O)c3ccc(C#N)cc3)n2)cc1 — higher, 60.6%
- COc1ccc(C(=O)c2cc3c(N)c(C(=O)Nc4cccc(Br)c4C)sc3nc2C)cc1 — higher, 17.4%

For `CC1=CC2(C)/C=C(C)/C=C\CC(O)/C=C3/C=CC(=C4C(=O)OC2(CC1C)C4=O)OC3` (stereo not given), the growth was 8.64% (active).
`Cn1c(COC(=O)NCCn2ccnc2)nc2c(N3CCOCC3)nc(-c3ccccc3)nc21` was tested, and the growth was -36.2% (active).
For `O=C(Nc1ccc2cc3ccc(NC(=O)N4CCCCCC4)cc3nc2c1)N1CCCCCC1`, the growth was -11.3% (active).

Source: PubChem BioAssay (NCI)
